Test results as given in PubChem BioAssay.
For some assays here: Potency and affinity values are given separately. Active and inactive are the calls of the source. Unless noted, no rule for the calls is given here.

How the values were obtained:
[1] = antimalarial activity against Dd2 strain (AID 2302;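 active = growth inhibition above 50% at the single 2 µM test dose, taken to imply half-maximal potency below 2 µM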;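 also: 0% = DMSO untreated growth and 100% = chloroquine plus artemisinin killed control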); details: P. falciparum Dd2 in RBCs, LDH growth readout, 72 h; at 2 µM; stronger effect = higher value
[2] = human hepatoma cell viability loss – ATP luminescence, cytotoxicity control for P. falciparum antimalarial project, primary screen (AID 2303;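 active = inhibition above 50%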;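 also: 0% = DMSO wells and 100% = digitonin-killed cells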); details: HepG2 viability, 24-48 h, at 10 µM, stronger effect = higher value
[3] = molecular target: L-lactate dehydrogenase (Plasmodium falciparum (isolate CDC / Honduras)) (UniProt Q27743); assay: PfLDH activity inhibition – cell lysate, 3D7 strain, counter-screen for P. falciparum growth inhibition project (AID 2304);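 also: 0% = vehicle and 100% = reference inhibitor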; details: P. falciparum 3D7 crude extract, LDH APAD/NBT absorbance; at 2 µM; stronger effect = higher value
Chain of L-lactate dehydrogenase (Plasmodium falciparum (isolate CDC / Honduras)) (Q27743 whole entry, looked up): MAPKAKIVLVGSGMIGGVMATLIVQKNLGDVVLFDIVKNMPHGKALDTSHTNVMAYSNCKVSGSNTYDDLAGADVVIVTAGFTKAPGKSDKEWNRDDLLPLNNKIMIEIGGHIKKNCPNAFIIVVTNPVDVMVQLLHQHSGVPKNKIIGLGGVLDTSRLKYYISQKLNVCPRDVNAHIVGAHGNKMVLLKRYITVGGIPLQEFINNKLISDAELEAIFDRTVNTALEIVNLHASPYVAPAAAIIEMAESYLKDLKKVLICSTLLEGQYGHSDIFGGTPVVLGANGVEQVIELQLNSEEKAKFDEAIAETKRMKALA

[4] = inhibition of 3D7 malaria parasite growth – strain 3D7 (AID 2306);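 also: 0% = DMSO wells and 100% = chloroquine plus artemisinin control wells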; details: P. falciparum 3D7 erythrocytic growth, LDH absorbance, 72 h; at 2 µM; stronger effect = higher value
[5] = molecular target: Calcium-dependent protein kinase 1 (Plasmodium falciparum (isolate 3D7)) (UniProt P62344); assay: PfCDPK1 kinase inhibitors, biochemical, TCAMS library (AID 1159585; cut-off not given, nearly all actives have IC50 up to about 0.98 µM;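 also: inhibitors leave more ATP so luminescence rises with inhibition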); details: recombinant PfCDPK1, Kinase-Glo ATP depletion luminescence
Chain of Calcium-dependent protein kinase 1 (Plasmodium falciparum (isolate 3D7)) (P62344 whole entry, looked up): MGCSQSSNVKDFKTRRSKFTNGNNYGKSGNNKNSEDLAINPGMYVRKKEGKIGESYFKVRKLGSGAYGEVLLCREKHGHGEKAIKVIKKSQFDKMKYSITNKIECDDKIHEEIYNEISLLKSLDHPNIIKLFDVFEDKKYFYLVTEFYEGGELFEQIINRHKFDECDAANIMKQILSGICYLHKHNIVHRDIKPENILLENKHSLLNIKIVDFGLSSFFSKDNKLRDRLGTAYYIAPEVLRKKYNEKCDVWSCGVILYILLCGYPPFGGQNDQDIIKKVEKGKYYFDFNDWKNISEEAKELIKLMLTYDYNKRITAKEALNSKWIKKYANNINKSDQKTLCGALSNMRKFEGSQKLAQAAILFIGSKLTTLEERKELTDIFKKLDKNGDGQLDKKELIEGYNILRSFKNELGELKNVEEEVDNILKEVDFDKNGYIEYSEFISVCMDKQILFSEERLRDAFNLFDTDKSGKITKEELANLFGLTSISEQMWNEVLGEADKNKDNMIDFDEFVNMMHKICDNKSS

[6] = molecular target: Plasmodium falciparum protein kinase 6 (PK6, PF3D7_1337100) (UniProt Q8IDW1); assay: PfPK6 kinase inhibitors, biochemical, TCAMS library (AID 1159586); details: recombinant PfPK6, Kinase-Glo ATP depletion luminescence
Chain of Plasmodium falciparum protein kinase 6 (PK6, PF3D7_1337100) (Q8IDW1 1-305): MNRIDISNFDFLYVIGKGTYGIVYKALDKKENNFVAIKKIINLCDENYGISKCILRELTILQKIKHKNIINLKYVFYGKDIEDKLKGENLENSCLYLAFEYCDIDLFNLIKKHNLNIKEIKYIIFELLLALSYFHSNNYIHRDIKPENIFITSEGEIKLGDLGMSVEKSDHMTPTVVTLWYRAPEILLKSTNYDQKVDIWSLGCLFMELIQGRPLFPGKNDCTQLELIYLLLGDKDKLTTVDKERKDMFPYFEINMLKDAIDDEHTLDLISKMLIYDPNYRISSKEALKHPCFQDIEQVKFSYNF

[7] = molecular target: Protein kinase 7 (PK7), Plasmodium falciparum 3D7 (PF3D7_0213400) (UniProt Q7YTF7); assay: inhibition of Plasmodium PK7 catalytic activity – biochemical, TCAMS antimalarial set, Kinase-Glo luminescence (AID 1159587); details: recombinant PfPK7, Kinase-Glo ATP depletion luminescence
Chain of Protein kinase 7 (PK7), Plasmodium falciparum 3D7 (PF3D7_0213400) (Q7YTF7 1-343): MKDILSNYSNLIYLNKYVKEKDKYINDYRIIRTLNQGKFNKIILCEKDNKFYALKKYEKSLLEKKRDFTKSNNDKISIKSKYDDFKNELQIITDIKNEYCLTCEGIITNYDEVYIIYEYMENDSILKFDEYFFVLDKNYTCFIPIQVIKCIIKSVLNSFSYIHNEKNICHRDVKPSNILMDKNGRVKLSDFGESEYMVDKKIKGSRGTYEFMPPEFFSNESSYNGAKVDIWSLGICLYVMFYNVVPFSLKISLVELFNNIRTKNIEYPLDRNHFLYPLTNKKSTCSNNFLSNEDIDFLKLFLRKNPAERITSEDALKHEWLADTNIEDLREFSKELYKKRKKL

[8] = molecular target: Calcium-dependent protein kinase 4 (Plasmodium falciparum (isolate 3D7)) (UniProt Q8IBS5); assay: PfCDPK4 kinase inhibitors, biochemical, TCAMS library (AID 1159588; cut-off not given, nearly all actives have IC50 up to about 0.91 µM); details: recombinant PfCDPK4, Kinase-Glo ATP depletion luminescence
Chain of Calcium-dependent protein kinase 4 (Plasmodium falciparum (isolate 3D7)) (Q8IBS5 whole entry, looked up): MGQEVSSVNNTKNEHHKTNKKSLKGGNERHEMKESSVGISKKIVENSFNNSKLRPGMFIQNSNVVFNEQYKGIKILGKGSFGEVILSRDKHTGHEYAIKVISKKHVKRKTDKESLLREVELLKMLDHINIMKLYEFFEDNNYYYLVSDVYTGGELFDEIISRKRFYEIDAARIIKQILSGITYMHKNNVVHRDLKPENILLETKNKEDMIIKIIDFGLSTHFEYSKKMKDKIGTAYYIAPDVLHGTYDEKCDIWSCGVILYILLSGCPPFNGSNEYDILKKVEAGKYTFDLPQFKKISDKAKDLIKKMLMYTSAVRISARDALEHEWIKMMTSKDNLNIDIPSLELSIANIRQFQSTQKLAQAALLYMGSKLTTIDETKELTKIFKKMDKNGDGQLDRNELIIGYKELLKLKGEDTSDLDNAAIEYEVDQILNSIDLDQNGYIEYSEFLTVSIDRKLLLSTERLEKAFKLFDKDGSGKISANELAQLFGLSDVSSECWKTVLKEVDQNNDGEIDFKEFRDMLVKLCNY

CC(=O)Nc1ccc(OCCCCN(Cc2ccccc2C(F)(F)F)c2ccc(C#N)c(C(F)(F)F)c2)c(Cl)c1
active: growth inhibition [1] 71% | growth inhibition [4] 98%
inactive: inhibition [2] -1% | inhibition [3] -3% | outcome [5] | outcome [6] | outcome [7] | outcome [8]

COc1ccc(NC(=O)c2ccc(NC(=O)c3ccc(Cl)cc3)cc2)cc1N1CCN(C)CC1
active: growth inhibition [4] 98%
inactive: growth inhibition [1] 40% | inhibition [2] 23% | inhibition [3] -8% | outcome [5] | outcome [6] | outcome [7] | outcome [8]

CCC1CCCCN1S(=O)(=O)c1ccc(NC(=O)c2cc(C)on2)cc1 (stereo not given)
active: growth inhibition [1] 53% | growth inhibition [4] 86%
inactive: inhibition [2] 0% | inhibition [3] 0% | outcome [5] | outcome [6] | outcome [7] | outcome [8]

O=C(Nc1cccc(CN2CCCN(Cc3cccnc3)CC2)c1)c1cc2ccccc2s1
inactive: growth inhibition [1] 28% | inhibition [2] 15% | inhibition [3] 1% | outcome [5] | outcome [6] | outcome [7] | outcome [8]
active: growth inhibition [4] 92%

CC1(C)N=C(N)N=C(N)N1OCCCCOc1ccc(Cl)cc1C1CCCCC1
active: growth inhibition [1] 97% | inhibition [2] 56% | growth inhibition [4] 93%
inactive: inhibition [3] 2% | outcome [5] | outcome [6] | outcome [7] | outcome [8]

CCn1c(-c2nonc2N)nc2c(C#CC(C)(C)O)ncc(OCCNCCc3ccc(OC)cc3)c21
active: growth inhibition [4] 91%
inactive: growth inhibition [1] 44% | inhibition [2] 4% | inhibition [3] -7% | outcome [5] | outcome [6] | outcome [7] | outcome [8]

NC1CCN(c2nc(NCCc3ccc(O)cc3)nc(NCc3ccccc3-c3ccc(C(F)(F)F)cc3)n2)CC1
active: growth inhibition [1] 72% | growth inhibition [4] 100%
inactive: inhibition [2] 18% | inhibition [3] 1% | outcome [5] | outcome [6] | outcome [7] | outcome [8]

COc1cc(NC(=O)c2ccc(-c3ccccc3)cc2)ccc1OCCCN1CCC(c2ccccc2)CC1
active: growth inhibition [4] 103%
inactive: growth inhibition [1] 30% | inhibition [2] 46% | inhibition [3] 2% | outcome [5] | outcome [6] | outcome [7] | outcome [8]

O=C(Nc1ccc(Cl)c(C(F)(F)F)c1)N[C@H]1CCN(CCCCCNC(=O)[C@@H]2C[C@H]2c2ccc(Cl)c(Cl)c2)C1
active: growth inhibition [4] 94%
inactive: growth inhibition [1] -2% | inhibition [2] 39% | inhibition [3] 0% | outcome [5] | outcome [6] | outcome [7] | outcome [8]

CC(=O)c1cccc(NC(=O)NC2CCN(CCCCCNC(=O)/C=C/c3ccc(Cl)c(Cl)c3)CC2)c1
inactive: growth inhibition [1] 1% | inhibition [2] 7% | inhibition [3] 1% | outcome [5] | outcome [6] | outcome [7] | outcome [8]
active: growth inhibition [4] 94%

Nc1nc(N)c2c(Cc3ccccc3)cccc2n1
active: inhibition [2] 68% | growth inhibition [4] 94%
inactive: growth inhibition [1] 3% | inhibition [3] -7% | outcome [5] | outcome [6] | outcome [7] | outcome [8]

CC(=O)Nc1nc(C(=O)Nc2cccc(-c3cccc(-c4nc5ccc(F)cc5[nH]4)c3)c2)cs1
active: growth inhibition [1] 100% | growth inhibition [4] 101%
inactive: inhibition [2] 39% | inhibition [3] -2% | outcome [5] | outcome [6] | outcome [7] | outcome [8]

CCNc1cc(C(=O)N[C@@H](Cc2ccco2)[C@H](O)CNC2CCCCC2)cc(N2CCCCS2(=O)=O)c1
inactive: inhibition [2] 14% | inhibition [3] 3% | outcome [5] | outcome [6] | outcome [7] | outcome [8]
active: growth inhibition [1] 57% | growth inhibition [4] 91%

O=C(NC1CCN(c2ccc(F)cc2[N+](=O)[O-])CC1)c1cccs1
active: growth inhibition [1] 91% | growth inhibition [4] 90%
inactive: inhibition [2] -9% | inhibition [3] -1% | outcome [5] | outcome [6] | outcome [7] | outcome [8]

Cc1c(CNCCCNc2nc3cscc3[nH]2)sc(C(F)F)c1Br
active: growth inhibition [4] 99%
inactive: growth inhibition [1] 11% | inhibition [2] 1% | inhibition [3] 1% | outcome [5] | outcome [6] | outcome [7] | outcome [8]

CCC(CC)NCc1c(O)ccc2c(CNC(CC)CC)c(O)ccc12
active: growth inhibition [1] 94% | growth inhibition [4] 100%
inactive: inhibition [2] 4% | inhibition [3] 0% | outcome [5] | outcome [6] | outcome [7] | outcome [8]

Cc1cccc2[nH]c(-c3ccc(-c4cccc(NC(=O)c5cncn5C)c4)s3)nc12
inactive: growth inhibition [1] 16% | inhibition [2] 13% | inhibition [3] -5% | outcome [5] | outcome [6] | outcome [7] | outcome [8]
active: growth inhibition [4] 103%

CNS(=O)(=O)Cc1ccc(Nc2nccc(Nc3cccc4c3cnn4C(=O)Nc3ccccc3)n2)cc1
active: growth inhibition [4] 89%
inactive: growth inhibition [1] 5% | inhibition [2] 45% | inhibition [3] 1% | outcome [5] | outcome [6] | outcome [7] | outcome [8]

COc1cc2nc(N3CCN(c4cc(C)ccc4C)CC3)nc(N)c2cc1OC
active: inhibition [2] 66% | growth inhibition [4] 98%
inactive: growth inhibition [1] 12% | inhibition [3] 5% | outcome [5] | outcome [6] | outcome [7] | outcome [8]

CCCCCN1CCCCC(NS(=O)(=O)c2ccc(C(=O)Nc3ccc(C(F)(F)F)cc3)cc2)C1 (stereo not given)
active: growth inhibition [4] 89%
inactive: growth inhibition [1] -4% | inhibition [2] 34% | inhibition [3] -2% | outcome [5] | outcome [6] | outcome [7] | outcome [8]

OC(CNCc1ccccc1OCc1ccccc1)c1cc(Br)cs1 (stereo not given)
active: growth inhibition [1] 88% | growth inhibition [4] 97%
inactive: inhibition [2] 16% | inhibition [3] 5% | outcome [5] | outcome [6] | outcome [7] | outcome [8]

O=[N+]([O-])c1ccc2c(-c3ccccc3)c(-c3ccccc3)n(O)c2c1
active: growth inhibition [4] 97%
inactive: growth inhibition [1] 11% | inhibition [2] 8% | inhibition [3] -3% | outcome [5] | outcome [6] | outcome [7] | outcome [8]

Cc1ccc(C)c(Cn2ccc3nc(N)nc(N)c32)c1
active: inhibition [2] 65% | growth inhibition [4] 97%
inactive: growth inhibition [1] 3% | inhibition [3] -1% | outcome [5] | outcome [6] | outcome [7] | outcome [8]

C[C@@H]1CN(c2cnn(C/C=C/c3ccc(NC(=O)c4ccc([N+](=O)[O-])cc4)cc3)c(=O)c2Cl)C[C@H](C)N1
inactive: growth inhibition [1] 38% | inhibition [2] 22% | inhibition [3] -3% | outcome [5] | outcome [6] | outcome [7] | outcome [8]
active: growth inhibition [4] 96%

O=c1c2c([nH]c3cc(Cl)ccc13)CCCC2
active: growth inhibition [1] 73% | growth inhibition [4] 96%
inactive: inhibition [2] 33% | inhibition [3] 2% | outcome [5] | outcome [6] | outcome [7] | outcome [8]

CC(=O)Nc1ccc(CN2CCC(NC(=O)c3ccc(-c4cccc(F)c4)s3)CC2)cc1
inactive: growth inhibition [1] 13% | inhibition [2] 6% | inhibition [3] 0% | outcome [5] | outcome [6] | outcome [7] | outcome [8]
active: growth inhibition [4] 96%

CCNc1cc(C(=O)N[C@@H](Cc2ccccc2)[C@H](O)CN[C@H]2CCc3ccccc32)cc(N2CCCC2=O)c1
active: growth inhibition [1] 99% | growth inhibition [4] 98%
inactive: inhibition [2] 8% | inhibition [3] 3% | outcome [5] | outcome [6] | outcome [7] | outcome [8]

CCN(CC)CCN(Cc1ccc(-c2ccc(C(F)(F)F)cc2)cc1)C(=O)c1c[nH]c2ccc(Br)cc12
active: growth inhibition [1] 74% | inhibition [2] 80% | growth inhibition [4] 90%
inactive: inhibition [3] -4% | outcome [5] | outcome [6] | outcome [7] | outcome [8]

COc1c(I)cc(Cc2cnc(N)nc2N)cc1I
active: growth inhibition [4] 91%
inactive: growth inhibition [1] 0% | inhibition [2] 5% | inhibition [3] -8% | outcome [5] | outcome [6] | outcome [7] | outcome [8]

O=C(Nc1cccc(F)c1)N(Cc1ccc(-c2cccc(CN3CCNCC3)c2)cc1)C1CCN(Cc2ccccc2)CC1
active: growth inhibition [1] 54% | growth inhibition [4] 97%
inactive: inhibition [2] 13% | inhibition [3] -1% | outcome [5] | outcome [6] | outcome [7] | outcome [8]

O=C(NCCN1CCOCC1)c1ccc(-c2ccc(CNCCCc3ccccc3)cc2)nc1
active: growth inhibition [4] 97%
inactive: growth inhibition [1] 10% | inhibition [2] -11% | inhibition [3] -1% | outcome [5] | outcome [6] | outcome [7] | outcome [8]

COc1c(CNCCCCCCNCc2cc(Cl)c3ccccc3c2OC)cc(Cl)c2ccccc12
inactive: growth inhibition [1] 45% | inhibition [3] -4% | outcome [5] | outcome [6] | outcome [7] | outcome [8]
active: inhibition [2] 100% | growth inhibition [4] 96%

COc1ccc(NC(=O)[C@H](Cc2ccccc2)Nc2cc(C)nc(NCC3CCCCC3)n2)cc1
inactive: inhibition [2] 9% | inhibition [3] 1% | outcome [5] | outcome [6] | outcome [7] | outcome [8]
active: growth inhibition [1] 83% | growth inhibition [4] 100%

O=C(Nc1ccc(OC2CCN(Cc3ccccc3)CC2)c(Cl)c1)c1ccsc1
active: growth inhibition [1] 92% | growth inhibition [4] 87%
inactive: inhibition [2] 3% | inhibition [3] 4% | outcome [5] | outcome [6] | outcome [7] | outcome [8]

O=C(NCc1ccccc1)Nc1cccc(-c2cccc(-c3nc4ccc(C(F)(F)F)cc4[nH]3)c2)c1
active: inhibition [2] 56% | growth inhibition [4] 95%
inactive: growth inhibition [1] 30% | inhibition [3] 0% | outcome [5] | outcome [6] | outcome [7] | outcome [8]

Cc1cccc2[nH]c(-c3ccc(-c4cccc(CN5CCCC(O)C5)c4)s3)nc12 (stereo not given)
active: growth inhibition [4] 95%
inactive: growth inhibition [1] 18% | inhibition [2] 13% | inhibition [3] 2% | outcome [5] | outcome [6] | outcome [7] | outcome [8]

CCNc1cc(C(=O)N[C@@H](Cc2ccccc2)[C@H](O)CNC2C3CC4CC(C3)CC2C4)cc(N2CCCCS2(=O)=O)c1 (stereo not given in full)
inactive: inhibition [2] -2% | inhibition [3] 6% | outcome [5] | outcome [6] | outcome [7] | outcome [8]
active: growth inhibition [1] 96% | growth inhibition [4] 97%

NC1=NC(c2ccccc2)(c2ccccc2)C(=O)N1Cc1ccc(-c2cccnc2)cc1
active: growth inhibition [1] 94% | growth inhibition [4] 99%
inactive: inhibition [2] 15% | inhibition [3] 5% | outcome [5] | outcome [6] | outcome [7] | outcome [8]

Cc1cc2c(cc1C(F)(F)F)N(C(=O)Nc1ccc(OCCN(C)C)c(C(F)(F)F)c1)CC2
active: growth inhibition [4] 93%
inactive: growth inhibition [1] 23% | inhibition [2] 38% | inhibition [3] -2% | outcome [5] | outcome [6] | outcome [7] | outcome [8]

NC1CCCN(Cc2cccc(-c3ccc(-c4nc5ccc(C(F)(F)F)cc5[nH]4)cc3)c2)C1 (stereo not given)
active: growth inhibition [1] 96% | growth inhibition [4] 99%
inactive: inhibition [2] 47% | inhibition [3] -3% | outcome [5] | outcome [6] | outcome [7] | outcome [8]
